Sampled rows, rich in hits. Any-hit rate of the full collection: about 1.5%.
Mtb MbtI inh: MbtI salicylate synthase inhibitors, primary screen, biochemical, fluorescence intensity; hit rate 0.89% among 100,000; inhibition, % (no concentration beside the values); purified MbtI enzyme, fluorescence intensity read-out; in the data active = inhibition mostly above about 56%, no sharp cut-off; inactive = mostly below about 77%
Target sequence (P9WFX0 whole entry, looked up): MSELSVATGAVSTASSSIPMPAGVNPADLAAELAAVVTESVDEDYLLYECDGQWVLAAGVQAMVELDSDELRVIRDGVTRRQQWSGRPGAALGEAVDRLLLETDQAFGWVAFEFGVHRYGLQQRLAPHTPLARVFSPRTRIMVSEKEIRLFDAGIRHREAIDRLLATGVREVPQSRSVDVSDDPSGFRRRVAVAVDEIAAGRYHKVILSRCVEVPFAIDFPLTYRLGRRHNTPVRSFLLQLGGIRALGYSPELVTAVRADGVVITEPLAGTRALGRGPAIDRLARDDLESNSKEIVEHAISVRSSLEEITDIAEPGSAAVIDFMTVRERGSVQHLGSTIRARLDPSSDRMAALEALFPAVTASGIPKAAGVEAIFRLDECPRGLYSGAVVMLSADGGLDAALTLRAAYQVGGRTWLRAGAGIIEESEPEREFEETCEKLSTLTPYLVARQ
AID504770: growth inhibition of E. coli YBA685, primary screen, V. cholerae RctB inhibitors | hit rate 0.27% among 130,000 | z-score (concentration not given with the values) | AID 504770, 2011 | E. coli YBA685 rctB-dependent plasmid, OD600 growth, 3 h; hits give low values; in the data active = z-score below about -2, passing the limit was not always enough
MenB inh: M. tuberculosis MenB inhibitors, primary screen, biochemical, absorbance; inhibition, % (test concentration not listed); MenB enzyme assay, absorbance read-out; 1,4-dihydroxy-2-naphthoyl-CoA synthase (Mycobacterium tuberculosis (strain ATCC 25618 / …; AID 540299, 2011; hit rate 0.43% among 100,000; in the data active = inhibition above about 21%, passing the limit was not always enough
PV pol inh: poliovirus RdRp elongation inhibitors, primary screen, biochemical, fluorescence polarization, total intensity | Genome polyprotein (Poliovirus type 1 (strain Mahoney)), P03300 | poliovirus polymerase elongation; hits give low values | % elongation, % (compound at 16.7 µg/mL) | hit rate 0.66% among 150,000; in the data active = % elongation below about 90%
Numbers without * were called inactive; · = no result shown.

SMILES	Mtb MbtI inh	AID504770	MenB inh	PV pol inh
Nc1n[nH]c2cc(=O)[nH]c(O)c12	5	1.5	-44	5.0*
N#Cc1c(Nc2ccccc2)s[nH]c1=O	22	-2.6*	13	115
CCN(CC)CCNCc1ccc(-c2ccccc2)o1	11	-0.2	33*	102
O=C(COCc1nc2ccccc2s1)Nc1ccc(-c2nnc3n2CCCCC3)cc1	-1	-0.05	-23	89*
CCOC(=O)c1c(NC(=O)CSc2nc(-c3ccc(OC)cc3)cc(C(F)(F)F)n2)sc(C)c1C	·	·	·	86*
CC(C)(C)NCc1ccc(-c2ccccc2)o1	8	0.05	12	100
CC12CN3CC(C)(C1O)C(O)C(C)(C3)C2O (stereo not given)	-6	-0.3	-11	86*
c1nncn1/N=C1/CCCc2nonc21	84*	-1.2	-44	98
COC(=O)c1c(COC(=O)c2ccc(NC(=O)c3ccco3)cc2)nc2ccccc2c1C	12	-0.2	-25	102
O=c1c(-c2ccn[nH]2)cnc2sc3ccccc3n12	·	-1.2	·	·
Nn1c(SCc2ccccc2)n[nH]c1=S	70*	-0.3	-5	96
COc1ccc(-c2nn[nH]n2)cc1	1	1.9	39*	103
CCOC(=O)C1=C(CSc2nnc(-c3cccs3)n2-c2ccccc2)NC(=O)NC1C (stereo not given)	15	-2.5*	-40	105
N#CC1(C#N)C2C=CC(C2)C1(C#N)C#N	12	-5.9*	-16	103
c1ccc(Nc2nc3c(ccc4ccccc43)s2)cc1	·	-0.55	-19	83*
Cc1ccc(N(CC(=O)Nc2ccccc2C(=O)NCc2ccco2)S(C)(=O)=O)cc1Cl	1	1.2	-14	21*
Cc1cc(C)c(C#N)c(Cl)n1	-2	0.15	-32	101
CCC(=O)N1CCCc2cc(S(=O)(=O)CCC(=O)Nc3ccc(CC)cc3)ccc21	-5	0.2	-18	103
O=C(CN1C(=O)c2ccccc2C1=O)c1ccc(Cl)cc1	15	0.35	13	6.0*
CCC(=O)Nc1nc2c(s1)CSc1ccccc1-2	96*	-0.5	-11	100
C#CCNc1ccccc1	-1	-0.65	4	100
O=c1[nH]nc(SCCS(=O)(=O)c2ccc(F)cc2)n1C1Cc2ccccc2C1	·	-0.15	·	·
Cn1cnnc1SCNC(=O)c1cc2ccccc2o1	-7	-0.4	-16	99
COc1ccc(NC(=O)CC2SC(=Nc3ccccc3)N(c3ccccc3)C2=O)cc1 (stereo not given)	-1	0.25	-23	103
Brc1csc(CNCCc2ccco2)c1	9	-0.3	8	86*
SMILES	Mtb MbtI inh	AID504770	MenB inh	PV pol inh
Cc1cc(C)c(C(=O)O)c(=O)[nH]1	12	0.6	-7	106
COc1ccc(/C=N/NC(=S)Nc2c(C)n(C)n(-c3ccccc3)c2=O)cc1OC	27	0.65	-12	100
O=C(Nc1nccs1)c1ccc2c(c1)C(=O)N(CC1CCCO1)C2=O (stereo not given)	-11	-1.1	·	·
Cc1cc(C)nc(S/C=C/C(=O)c2ccc(Cl)cc2)n1	-8	-0.65	-5	108
OC1(CCC2(O)CCCC2)CCCC1	-5	1.5	28*	100
O=C(O)CC1C(=O)NN=C2c3ccccc3N=CN21 (stereo not given)	26	-0.65	-20	78*
O=C1C=CC(=O)N1c1ccc(F)c(Cl)c1	93*	2.4	·	101
O=C1C2CCCCC2=NN1c1ccccc1 (stereo not given)	71*	-1.5	-18	101
O=c1[nH]c(=S)[nH]c(C(F)(F)F)c1Cc1ccc(Cl)c(Cl)c1	-9	0.1	1	103
CCC(C)NC(=O)CCC(=O)NNc1nc2ccccc2c2nc(C)nn12 (stereo not given)	·	·	·	36*
Cc1nn(-c2ccccc2)c(Cl)c1C1N2CCCN1CC2 (stereo not given)	3	1.2	33*	102
CCSc1nnc(-c2cccc(S(=O)(=O)N3CCOCC3)c2)n1-c1ccc(F)cc1	5	0.3	-10	96
Cc1cc(N2CCCC2)ccc1/C=C/C1=CCN(C)CC1	89	1.2	11	64*
NC(=O)CCSc1n[nH]c(=S)s1	56	-0.95	-7	101
NS(=O)(=O)c1ccc(N2C(=O)CSC2=S)cc1	57*	-1.2	-75	99
C=CCC1Cc2ccccc2C(CC=C)N1 (stereo not given)	-3	-0.1	39*	100
CCCCN1C(=O)C2ON(c3ccc(Cl)cc3)C(c3ccccc3)C2C1=O (stereo not given)	·	0.3	·	·
CCOC(=O)C1=C(c2ccccc2)OC(N)=C(C#N)C1c1ccc(F)cc1 (stereo not given)	·	-0.85	4	104
Cn1c(SCC(=O)N(c2ccccc2)C2CCCCC2)nc2cc(S(N)(=O)=O)ccc21	17	-0.3	6	79*
S=C(NC1CCCCC1)Sc1ccc(Cl)cc1	56*	-0.9	-16	94
Clc1nc2c(Cl)cccc2s1	59*	-1	-25	103
Nn1c(Cc2ccccc2)nc2sc3c(c2c1=O)CCCC3	-3	0.5	-7	98
S=c1nc(CCCCc2nc(=S)[nH][nH]2)[nH][nH]1	72*	-0.45	8	75*
COc1ccc(C2CC(c3ccccc3)=NN2C(=O)Cn2c(NCCO)nc3ccccc32)cc1 (stereo not given)	-11	-0.25	-27	100
c1ccc(C2=NC2c2ccccc2)cc1 (stereo not given)	·	2.4	-25	107
SMILES	Mtb MbtI inh	AID504770	MenB inh	PV pol inh
COc1cccc(-c2nnc(SCC(=O)NC3CCCCC3)o2)c1	·	·	·	88*
O=C(NCCc1ccccc1)c1sc(=S)n2c1[nH]c(=O)c1ccccc12	67	0	-5	95
CC(C)(C)c1cc(SCCC#N)cc(C(C)(C)C)c1O	-2	-2.2*	-13	105
Cc1sc(NC(=O)C2CC2)c(C#N)c1C	90*	-0.7	-50	95
CC1=C(C(N)=O)C(/C=C/c2ccccc2)n2ncnc2N1 (stereo not given)	13	-0.05	2	·
CC(=O)c1ccc(NC(=O)CSc2ccc3nc(-c4ccccc4)cn3n2)cc1	·	·	·	108
Cn1c(SCC(=O)NN)nc2ccccc21	1	0.15	-11	108
Cc1c(P(=S)(N2CCOCC2)N2CCOCC2)cc(C#N)n1C	94*	-0.25	-7	80*
Cc1ccc(OCCn2cc(C(=O)c3cccs3)c3ccccc32)cc1	·	·	·	77*
CC(CN1CCCN(C)CC1)c1ccccc1 (stereo not given)	-5	-0.8	-22	102
NC(=O)Cn1cnc2sc3c(c2c1=O)CCC3	·	-0.25	-24	90*
CO[C@@]12[C@@H]3NC3CN1C1=C(C(=O)C(N)=C(C)C1=O)[C@@H]2COC(N)=O (stereo not given in full)	-12	-5.2*	0	100
Cc1oc2cc(OC(=O)N(C)C)ccc2c(=O)c1-c1nc2ccccc2s1	·	-0.6	·	·
O=C(Cn1cnc2ccccc2c1=O)N1CCc2ccccc21	-30	0.65	8	106
CCOC(=O)C1CCCN(C(=O)c2cc(-c3ccc(OC)c(OC)c3)no2)C1 (stereo not given)	-30	-0.2	1	102
CC(C)c1ccc(C2C(C#N)=C(N)SC(N)=C2C#N)cc1	·	0.05	-31	45
Cc1cc(Br)cc(C)c1OCCCN(C)C	-4	0.5	-1	88*

Compound activity deposited in PubChem by ICCB-Longwood Screening Facility, Harvard Medical School.
